Consider 31 compounds from PubChem BioAssay AID2221 (Broad Institute, 2009).

Screen size: about 290,000 compounds; about 2,200 (0.76%) were called active. Cut-off read from the data, not from the text of the source: active = inhibition above about 30%; inconclusive = no clear call, values can overlap the other calls; inactive = below that. This excerpt belongs to a sample that is enriched for actives.

Chain of Protein RecA (Mycobacterium tuberculosis (strain ATCC 25618 / H37Rv)) (P9WHJ3 whole entry, looked up): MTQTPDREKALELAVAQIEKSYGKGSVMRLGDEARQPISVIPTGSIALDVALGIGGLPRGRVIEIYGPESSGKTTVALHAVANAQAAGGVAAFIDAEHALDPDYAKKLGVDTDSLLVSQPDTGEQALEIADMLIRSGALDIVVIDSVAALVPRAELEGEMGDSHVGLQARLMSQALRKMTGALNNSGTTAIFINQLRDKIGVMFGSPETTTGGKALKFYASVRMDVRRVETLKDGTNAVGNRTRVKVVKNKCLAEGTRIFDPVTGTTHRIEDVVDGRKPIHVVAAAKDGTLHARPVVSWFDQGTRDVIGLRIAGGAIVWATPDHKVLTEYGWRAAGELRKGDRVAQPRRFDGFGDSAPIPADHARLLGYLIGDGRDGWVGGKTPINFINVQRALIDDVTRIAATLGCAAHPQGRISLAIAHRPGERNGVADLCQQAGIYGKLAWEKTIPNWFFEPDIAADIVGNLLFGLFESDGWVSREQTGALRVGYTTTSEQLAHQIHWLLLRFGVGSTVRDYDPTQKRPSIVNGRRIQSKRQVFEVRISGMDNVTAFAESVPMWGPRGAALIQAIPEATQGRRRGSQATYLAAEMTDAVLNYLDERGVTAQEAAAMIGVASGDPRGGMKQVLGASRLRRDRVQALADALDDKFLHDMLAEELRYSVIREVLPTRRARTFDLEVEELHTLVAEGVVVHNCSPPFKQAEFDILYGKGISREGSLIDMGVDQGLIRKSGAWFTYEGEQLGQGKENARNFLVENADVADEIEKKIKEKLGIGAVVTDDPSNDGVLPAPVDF

The assay concerns the target Protein RecA (Mycobacterium tuberculosis (strain ATCC 25618 / H37Rv)) (UniProt P9WHJ3). As to the kind of experiment: Mtb RecA intein splicing inhibitors, primary screen, biochemical, fluorescence, HTS (AID 2221).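 Note: 0% = vehicle wells and 100% = reference inhibitor control wells.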 To be noted: cell-free RecA intein splicing, active compounds read high, concentration not given here.
For orientation: inhibition means the drop in the measured response relative to a control, in per cent. Take `N#Cc1c(-c2ccccc2)cc(-c2ccccc2)nc1SCC(=O)O`: the inhibition is 0.292% (inactive). Next, `O=C(COc1ccc(Cl)cc1Cl)NCCCNC(=O)c1cnccn1`: 1.17% (inactive); `Cc1cc(C)n2nc(CNS(=O)(=O)c3c(F)c(F)c(F)c(F)c3F)nc2n1`: 33% (active).

Consider `Cc1ccc(NC(=O)N2CCSc3ccccc32)cc1`, for which the inhibition is -0.155% (inactive). Next, `COc1ccc2sc(N(CCCN(C)C)C(=O)c3ccc(S(=O)(=O)N(C)C4CCCCC4)cc3)nc2c1`: 2.28% (inactive); `O=C1c2oc3ccc(Br)cc3c(=O)c2C(c2cccc(F)c2)N1CCO` (stereo unspecified): 1.67% (inactive); `CCn1c(=N)n(CC(=O)c2cccc(OC)c2)c2ccccc21`: 5.77% (inactive). Next, `CCOC(=O)C(CC)Sc1ncnc2c1nnn2-c1ccc(F)cc1` (stereo unspecified): 36.6% (active); `Cc1cccc(NC(=O)c2nc[nH]c2C(=O)NCC(=O)OCc2ccccc2)c1`: -3.32% (inactive). Turning to `N#Cc1nc(N)nc(N(c2ccccc2)c2ccccc2)n1`, the inhibition is 37.4% (active). Take `COc1ccc(C(=O)c2c(C)oc3cc([N+](=O)[O-])c(O)c([N+](=O)[O-])c23)cc1`: the inhibition was 8.62% (inactive). As to `CCCCCCNS(=O)(=O)c1ccccc1Br`, the inhibition is 8.15% (inactive).

Consider `O=C1/C(=C/c2ccc3c(c2)OCO3)CCC/C1=C\c1ccc2c(c1)OCO2`, for which the inhibition was 30.4% (active). As for `O=S(N1CCCCCC1)C12CC3CC(CC(C3)C1)C2` (stereo unspecified), the figure is -0.132% (inactive); as for `Cc1cc(C)c(NC(=O)CN2C(=O)NC(Cc3ccccc3)C2=O)c(C)c1` (stereo unspecified), 0.835% (inactive).

Regarding `COCc1cc(C)n(CC(=O)NCC2CCCO2)c(=O)c1C#N` (stereo unspecified), the inhibition was -0.67% (inactive). With `COc1ccc(COC(=O)NC(C(=O)O)c2ccccc2)cc1` (stereo unspecified), the inhibition was -3.65% (inactive). With `Cc1cc2[nH]ncc2cc1NC(=S)NC(=O)c1ccccc1`, the inhibition is 38.6% (active). As for `Cc1[nH]c2ccccc2c1C(=O)CN1CCCC(C)C1` (stereo unspecified), the figure is -2.48% (inactive); as for `CC(C)Oc1ccc(CCC(=O)NNC(=S)NCc2ccccc2)cc1`, 0.193% (inactive); as for `Cc1ccc(NC(=O)c2cnc(SCC(=O)NCC3CCCO3)n(C)c2=O)cc1` (stereo unspecified), 35.1% (active).

In the case of `COc1cccc(Nc2nc(N)c([N+](=O)[O-])c(NCc3ccco3)n2)c1`, the inhibition is 9.57% (inactive). Next, `COc1cc(C(=O)NCc2ccc3c(c2)cc(C)n3C)cc(OC)c1OC`: 1.47% (inactive); `Cn1cc(CCC(=O)NC2CC2)c2ccccc21`: -0.418% (inactive). Next, `CC(CNc1ccc([N+](=O)[O-])c2cccnc12)Nc1c([N+](=O)[O-])cc(C(F)(F)F)cc1[N+](=O)[O-]` (stereo unspecified): 1.36% (inactive); `Cc1c(-c2ccccc2)nc(N)c(C#N)c1-c1cccs1`: -1.05% (inactive). Take `Brc1ccc(-c2n(-c3ccccn3)c3ccccc3[n+]2-c2ccccn2)cc1`: the inhibition is 6.87% (inactive). As for `Cc1nn(C)c(C)c1NS(=O)(=O)c1ccc(OC(F)(F)F)cc1`, the figure is 0.692% (inactive); as for `Cc1cc(Cl)nc(NC(=O)Nc2cccc(Cl)c2)n1`, -0.873% (inactive).

Turning to `O=C(Cc1ccccc1F)NC1CCSc2ccccc21` (stereo unspecified), the inhibition was -0.276% (inactive). Next, `CCOc1ccc(-n2c(SCC(N)=O)nnc2-c2ccco2)cc1`: 1.21% (inactive).
